What all share (assay): DAPPL (digital affinity profiling via proximity ligation, sequencing); 10 mM Tris-HCl pH 7.5, 50 mM NaCl, 1 mM DTT, 4% glycerol, room temperature, 30 min; GST-TFs on glutathione beads, 16-mer random dsDNA library, 0.1% formaldehyde crosslink after washing; high values mean tight binding
What all share (details): protein: recombinant; tags: N-terminal GST; dsDNA, one strand shown

One experiment concerns the target T1, FLI1 (Homo sapiens, UniProt Q01543 1-452).
T1 sequence: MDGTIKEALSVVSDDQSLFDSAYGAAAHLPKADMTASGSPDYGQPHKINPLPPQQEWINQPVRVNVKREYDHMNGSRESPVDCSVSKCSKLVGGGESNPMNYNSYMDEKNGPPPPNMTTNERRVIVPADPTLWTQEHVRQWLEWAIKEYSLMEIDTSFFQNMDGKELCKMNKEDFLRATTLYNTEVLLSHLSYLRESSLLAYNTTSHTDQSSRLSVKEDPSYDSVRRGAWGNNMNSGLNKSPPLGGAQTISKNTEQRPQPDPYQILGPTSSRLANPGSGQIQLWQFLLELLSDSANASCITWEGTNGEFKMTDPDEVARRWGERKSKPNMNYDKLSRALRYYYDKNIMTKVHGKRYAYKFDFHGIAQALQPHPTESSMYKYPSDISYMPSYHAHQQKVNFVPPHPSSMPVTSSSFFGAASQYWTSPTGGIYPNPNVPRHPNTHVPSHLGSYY
In a few lines: (§1)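 Each value of binding signal is a hexamer's read frequency for a factor divided by the same hexamer's frequency in the tag-only sample. Barcoded, bead-captured GST fusions of human transcription factors made in yeast were pooled with that sample and incubated with 200 nmole of a random double-stranded 16-mer DNA library in Tris/NaCl/DTT/glycerol buffer at room temperature for 30 min. Washing, 0.1% formaldehyde crosslinking, proximity ligation, PCR and Illumina NextSeq500 sequencing followed.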

The next experiment has as its target T2, ELK1 (Homo sapiens, UniProt P19419 1-428).
T2 sequence: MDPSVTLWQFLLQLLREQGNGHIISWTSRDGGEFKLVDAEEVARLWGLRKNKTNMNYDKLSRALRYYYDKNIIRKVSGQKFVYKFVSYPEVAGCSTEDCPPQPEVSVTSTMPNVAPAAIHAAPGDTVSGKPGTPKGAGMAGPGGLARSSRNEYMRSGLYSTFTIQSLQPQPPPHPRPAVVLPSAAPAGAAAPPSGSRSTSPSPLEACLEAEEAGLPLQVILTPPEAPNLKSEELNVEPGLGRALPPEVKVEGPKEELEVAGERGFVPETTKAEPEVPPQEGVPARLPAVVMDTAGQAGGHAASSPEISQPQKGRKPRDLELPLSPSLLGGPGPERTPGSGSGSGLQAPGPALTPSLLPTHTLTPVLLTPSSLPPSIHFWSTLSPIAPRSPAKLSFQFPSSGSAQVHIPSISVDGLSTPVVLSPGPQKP
In a few lines:
as §1

A further experiment deals with T3, GABPA (Homo sapiens, UniProt Q06546 1-454).
T3 sequence: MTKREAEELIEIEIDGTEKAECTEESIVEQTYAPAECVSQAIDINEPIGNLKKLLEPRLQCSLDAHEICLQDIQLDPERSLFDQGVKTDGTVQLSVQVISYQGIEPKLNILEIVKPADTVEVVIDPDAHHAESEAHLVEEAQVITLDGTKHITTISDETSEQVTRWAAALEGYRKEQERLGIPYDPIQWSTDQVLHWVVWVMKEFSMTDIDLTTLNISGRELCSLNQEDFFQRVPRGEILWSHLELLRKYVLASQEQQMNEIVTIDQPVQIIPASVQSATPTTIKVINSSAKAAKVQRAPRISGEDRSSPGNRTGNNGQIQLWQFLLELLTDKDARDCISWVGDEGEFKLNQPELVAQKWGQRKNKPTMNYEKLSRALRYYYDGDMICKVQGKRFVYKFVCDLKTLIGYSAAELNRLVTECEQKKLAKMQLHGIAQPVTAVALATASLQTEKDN
In a few lines:
as §1

In the next experiment the target is T4, ERG (Homo sapiens, UniProt P11308 1-479).
T4 sequence: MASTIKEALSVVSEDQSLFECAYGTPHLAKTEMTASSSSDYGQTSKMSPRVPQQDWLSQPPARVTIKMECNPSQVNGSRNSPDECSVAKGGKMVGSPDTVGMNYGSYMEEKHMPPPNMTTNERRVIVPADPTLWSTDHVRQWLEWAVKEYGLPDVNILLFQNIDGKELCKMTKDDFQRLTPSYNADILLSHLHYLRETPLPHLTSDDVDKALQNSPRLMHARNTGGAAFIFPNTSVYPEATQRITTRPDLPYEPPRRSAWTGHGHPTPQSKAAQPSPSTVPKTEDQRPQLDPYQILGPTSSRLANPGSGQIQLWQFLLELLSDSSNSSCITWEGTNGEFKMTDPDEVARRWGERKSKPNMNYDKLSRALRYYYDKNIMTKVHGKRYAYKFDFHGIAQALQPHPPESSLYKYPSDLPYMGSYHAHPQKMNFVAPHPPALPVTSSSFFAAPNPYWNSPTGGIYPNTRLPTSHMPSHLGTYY
In a few lines:
as §1

The target of the next experiment is ELF1 (Homo sapiens, UniProt P32519 1-619). In a few lines:
as §1

The next experiment has as its target T5, EHF (Homo sapiens, UniProt Q9NZC4 1-300).
T5 sequence: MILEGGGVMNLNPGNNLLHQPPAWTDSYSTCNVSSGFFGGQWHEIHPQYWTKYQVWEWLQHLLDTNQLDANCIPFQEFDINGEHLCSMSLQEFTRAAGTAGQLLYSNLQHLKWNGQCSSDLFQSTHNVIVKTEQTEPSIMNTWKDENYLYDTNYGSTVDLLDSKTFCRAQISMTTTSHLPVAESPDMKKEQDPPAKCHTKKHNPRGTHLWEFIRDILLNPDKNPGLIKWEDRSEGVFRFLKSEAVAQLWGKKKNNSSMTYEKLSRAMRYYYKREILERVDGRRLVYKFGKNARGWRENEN
In a few lines:
as §1

A further experiment deals with SPI1 (Homo sapiens, UniProt P17947 1-270). In a few lines: as §1
The target of the next experiment is SPIB (Homo sapiens, UniProt Q01892 1-262). In a few lines: as §1
A further experiment has as its target T6, ELK3 (Homo sapiens, UniProt P41970 1-407).
T6 sequence: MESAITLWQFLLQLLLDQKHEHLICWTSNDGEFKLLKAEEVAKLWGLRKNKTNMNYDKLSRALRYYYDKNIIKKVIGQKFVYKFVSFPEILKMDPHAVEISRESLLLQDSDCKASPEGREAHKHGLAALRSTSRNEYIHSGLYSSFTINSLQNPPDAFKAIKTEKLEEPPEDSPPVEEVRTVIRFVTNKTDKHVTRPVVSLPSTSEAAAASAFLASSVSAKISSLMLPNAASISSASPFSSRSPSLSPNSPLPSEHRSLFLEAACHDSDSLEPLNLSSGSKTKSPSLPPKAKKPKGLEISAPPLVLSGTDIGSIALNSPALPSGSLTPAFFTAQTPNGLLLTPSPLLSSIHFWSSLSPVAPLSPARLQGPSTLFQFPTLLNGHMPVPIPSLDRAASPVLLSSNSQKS
In a few lines: as §1

A further experiment has as its target T7, FEV (Homo sapiens, UniProt Q99581 1-238).
T7 sequence: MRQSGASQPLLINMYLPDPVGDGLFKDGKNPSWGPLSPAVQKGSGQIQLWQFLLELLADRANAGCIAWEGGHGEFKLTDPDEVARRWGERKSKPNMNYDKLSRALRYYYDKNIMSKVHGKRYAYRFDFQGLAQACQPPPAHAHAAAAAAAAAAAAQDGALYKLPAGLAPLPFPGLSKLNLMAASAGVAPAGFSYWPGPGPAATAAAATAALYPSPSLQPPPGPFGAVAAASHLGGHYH
In a few lines: as §1

The target in a further experiment is ETV5 (Homo sapiens, UniProt P41161 1-510). In a few lines:
as §1

For the next experiment, the target named is T8, SPIC (Homo sapiens, UniProt Q8N5J4 1-248).
T8 sequence: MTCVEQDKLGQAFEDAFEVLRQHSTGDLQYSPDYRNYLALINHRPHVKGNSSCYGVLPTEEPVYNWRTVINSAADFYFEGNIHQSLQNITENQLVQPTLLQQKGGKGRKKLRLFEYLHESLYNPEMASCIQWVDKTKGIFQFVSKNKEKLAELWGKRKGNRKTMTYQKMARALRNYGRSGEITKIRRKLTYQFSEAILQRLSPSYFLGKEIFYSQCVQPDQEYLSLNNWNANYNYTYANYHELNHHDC
In a few lines:
as §1

In the next experiment the target is ELF4 (Homo sapiens, UniProt Q99607 1-663). In a few lines: as §1
The target of another experiment is T9, ELK4 (Homo sapiens, UniProt P28324-2 1-405).
T9 sequence: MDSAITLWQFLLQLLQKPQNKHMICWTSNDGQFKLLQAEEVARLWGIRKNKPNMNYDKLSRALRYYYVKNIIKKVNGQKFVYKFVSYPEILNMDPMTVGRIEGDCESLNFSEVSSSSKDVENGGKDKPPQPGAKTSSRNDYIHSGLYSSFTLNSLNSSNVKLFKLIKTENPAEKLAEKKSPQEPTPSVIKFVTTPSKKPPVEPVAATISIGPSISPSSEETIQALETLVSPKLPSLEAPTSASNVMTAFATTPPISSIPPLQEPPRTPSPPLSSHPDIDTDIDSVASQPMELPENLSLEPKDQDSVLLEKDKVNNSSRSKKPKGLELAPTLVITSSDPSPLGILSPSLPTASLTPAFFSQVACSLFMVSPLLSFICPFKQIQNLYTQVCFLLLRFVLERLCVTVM
In a few lines:
as §1

The next experiment deals with T10, ETV2 (Homo sapiens, UniProt O00321 1-342).
T10 sequence: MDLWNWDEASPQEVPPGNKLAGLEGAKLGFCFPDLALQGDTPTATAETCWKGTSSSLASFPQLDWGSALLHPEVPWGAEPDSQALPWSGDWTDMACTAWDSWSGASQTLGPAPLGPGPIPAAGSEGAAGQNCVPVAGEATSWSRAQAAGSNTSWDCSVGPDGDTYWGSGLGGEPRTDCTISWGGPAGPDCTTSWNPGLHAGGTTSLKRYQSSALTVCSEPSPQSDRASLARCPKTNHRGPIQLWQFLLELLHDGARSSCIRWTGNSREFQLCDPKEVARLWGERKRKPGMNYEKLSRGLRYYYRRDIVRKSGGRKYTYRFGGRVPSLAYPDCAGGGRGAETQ
In a few lines: as §1

In the next experiment the target is T11, ELF3 (Homo sapiens, UniProt P78545 1-371).
T11 sequence: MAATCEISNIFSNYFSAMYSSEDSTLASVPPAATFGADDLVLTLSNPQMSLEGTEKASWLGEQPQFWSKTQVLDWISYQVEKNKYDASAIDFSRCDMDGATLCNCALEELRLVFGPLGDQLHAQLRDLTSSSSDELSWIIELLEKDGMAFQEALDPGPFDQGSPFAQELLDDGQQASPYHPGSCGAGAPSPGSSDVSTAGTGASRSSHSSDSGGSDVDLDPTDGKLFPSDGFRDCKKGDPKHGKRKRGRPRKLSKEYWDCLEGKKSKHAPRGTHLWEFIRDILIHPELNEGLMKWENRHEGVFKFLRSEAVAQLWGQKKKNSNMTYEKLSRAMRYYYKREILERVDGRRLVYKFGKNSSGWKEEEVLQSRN
In a few lines:
as §1

Another experiment addresses CRX (Homo sapiens, UniProt O43186 1-299). In a few lines:
as §1

The target of a further experiment is ETV1 (Homo sapiens, UniProt P50549 1-477). In a few lines: as §1
Sequence of ETV1 (P50549 whole entry): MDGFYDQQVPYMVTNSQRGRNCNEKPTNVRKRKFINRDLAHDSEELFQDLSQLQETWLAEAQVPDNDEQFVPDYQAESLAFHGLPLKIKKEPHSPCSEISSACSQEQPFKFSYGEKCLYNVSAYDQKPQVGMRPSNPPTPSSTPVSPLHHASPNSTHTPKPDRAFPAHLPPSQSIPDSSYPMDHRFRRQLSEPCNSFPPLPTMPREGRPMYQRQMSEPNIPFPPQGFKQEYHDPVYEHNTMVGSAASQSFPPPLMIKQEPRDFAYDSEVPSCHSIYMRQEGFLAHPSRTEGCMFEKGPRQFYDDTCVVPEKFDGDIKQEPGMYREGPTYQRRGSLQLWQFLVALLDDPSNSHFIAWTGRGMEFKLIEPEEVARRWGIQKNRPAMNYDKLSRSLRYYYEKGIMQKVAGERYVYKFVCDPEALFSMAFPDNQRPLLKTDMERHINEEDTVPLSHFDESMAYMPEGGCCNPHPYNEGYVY

Sequence of ELF1 (P32519 whole entry): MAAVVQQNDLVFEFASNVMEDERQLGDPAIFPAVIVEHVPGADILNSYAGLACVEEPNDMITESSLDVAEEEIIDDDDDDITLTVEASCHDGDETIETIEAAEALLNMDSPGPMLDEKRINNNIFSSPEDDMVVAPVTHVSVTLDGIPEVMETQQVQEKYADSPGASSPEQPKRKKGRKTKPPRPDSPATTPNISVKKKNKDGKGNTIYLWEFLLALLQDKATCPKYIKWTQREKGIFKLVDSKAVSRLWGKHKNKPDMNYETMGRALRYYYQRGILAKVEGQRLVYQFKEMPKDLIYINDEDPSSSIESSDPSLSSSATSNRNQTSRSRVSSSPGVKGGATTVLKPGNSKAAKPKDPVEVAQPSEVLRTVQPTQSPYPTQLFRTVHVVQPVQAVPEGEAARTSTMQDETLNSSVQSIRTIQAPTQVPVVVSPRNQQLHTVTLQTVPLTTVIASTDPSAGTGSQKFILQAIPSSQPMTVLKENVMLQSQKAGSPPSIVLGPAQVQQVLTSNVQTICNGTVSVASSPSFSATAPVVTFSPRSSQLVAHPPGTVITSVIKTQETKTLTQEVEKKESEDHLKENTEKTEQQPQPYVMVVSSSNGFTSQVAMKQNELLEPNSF
Sequence of SPIB (Q01892 whole entry): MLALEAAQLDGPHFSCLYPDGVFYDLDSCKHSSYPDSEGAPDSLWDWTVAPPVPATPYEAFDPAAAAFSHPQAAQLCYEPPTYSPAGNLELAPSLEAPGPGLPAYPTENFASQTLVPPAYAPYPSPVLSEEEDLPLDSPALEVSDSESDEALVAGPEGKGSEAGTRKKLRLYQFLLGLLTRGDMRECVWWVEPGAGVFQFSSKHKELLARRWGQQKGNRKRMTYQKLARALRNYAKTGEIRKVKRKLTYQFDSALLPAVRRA
Sequence of ETV5 (P41161 whole entry): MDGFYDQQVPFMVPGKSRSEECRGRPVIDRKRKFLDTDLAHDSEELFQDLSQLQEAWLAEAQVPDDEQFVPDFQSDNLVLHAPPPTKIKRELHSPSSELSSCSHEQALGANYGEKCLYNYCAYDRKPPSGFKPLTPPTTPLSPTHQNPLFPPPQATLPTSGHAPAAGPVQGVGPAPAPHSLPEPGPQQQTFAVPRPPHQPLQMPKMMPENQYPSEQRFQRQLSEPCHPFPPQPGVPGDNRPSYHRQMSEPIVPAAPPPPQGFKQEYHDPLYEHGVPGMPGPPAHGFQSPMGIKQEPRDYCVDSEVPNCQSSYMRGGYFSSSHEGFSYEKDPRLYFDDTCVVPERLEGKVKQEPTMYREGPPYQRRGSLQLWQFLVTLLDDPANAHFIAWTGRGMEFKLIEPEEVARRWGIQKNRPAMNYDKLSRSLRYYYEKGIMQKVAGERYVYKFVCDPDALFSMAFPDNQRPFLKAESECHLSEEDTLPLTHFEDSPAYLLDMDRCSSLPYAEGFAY
Sequence of ELF4 (Q99607 whole entry): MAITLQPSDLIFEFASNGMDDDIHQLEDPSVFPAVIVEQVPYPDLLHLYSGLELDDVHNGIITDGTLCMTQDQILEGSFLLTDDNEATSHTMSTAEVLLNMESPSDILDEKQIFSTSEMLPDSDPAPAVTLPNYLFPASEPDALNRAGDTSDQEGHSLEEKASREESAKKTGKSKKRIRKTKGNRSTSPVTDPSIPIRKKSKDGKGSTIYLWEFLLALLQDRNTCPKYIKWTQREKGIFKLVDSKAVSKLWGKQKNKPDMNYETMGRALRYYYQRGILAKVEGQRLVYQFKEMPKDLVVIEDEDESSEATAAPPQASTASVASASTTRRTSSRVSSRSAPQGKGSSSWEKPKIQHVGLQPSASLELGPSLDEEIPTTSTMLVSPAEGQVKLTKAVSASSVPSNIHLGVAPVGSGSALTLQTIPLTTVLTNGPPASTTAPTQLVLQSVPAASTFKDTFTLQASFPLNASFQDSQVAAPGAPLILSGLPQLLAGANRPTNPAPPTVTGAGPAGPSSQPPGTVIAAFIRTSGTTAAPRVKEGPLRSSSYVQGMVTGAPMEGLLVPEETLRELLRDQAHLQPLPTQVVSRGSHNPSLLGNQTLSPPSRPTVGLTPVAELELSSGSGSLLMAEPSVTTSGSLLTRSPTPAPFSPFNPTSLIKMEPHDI
Sequence of CRX (O43186 whole entry): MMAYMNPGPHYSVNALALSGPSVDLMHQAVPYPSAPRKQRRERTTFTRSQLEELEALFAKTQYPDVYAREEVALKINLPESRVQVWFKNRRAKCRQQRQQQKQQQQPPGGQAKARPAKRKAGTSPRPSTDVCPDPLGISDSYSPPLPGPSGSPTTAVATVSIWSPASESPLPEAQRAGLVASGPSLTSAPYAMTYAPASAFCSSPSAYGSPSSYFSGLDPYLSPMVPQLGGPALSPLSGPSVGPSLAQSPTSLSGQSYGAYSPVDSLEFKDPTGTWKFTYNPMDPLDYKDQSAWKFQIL

In the case of CTACGT, the binding signal with FLI1 is 1.29 fold enrichment (6-mer frequency, TF over GST control); with ELK1, 1.23 fold enrichment (6-mer frequency, TF over GST control); with GABPA, 1.18 fold enrichment (6-mer frequency, TF over GST control); with ERG, 1.19 fold enrichment (6-mer frequency, TF over GST control); with ELF1, 1.13 fold enrichment (6-mer frequency, TF over GST control); with EHF it was 1.25 fold enrichment (6-mer frequency, TF over GST control). Further, the binding signal with SPI1 was 1.08 fold enrichment (6-mer frequency, TF over GST control); in the experiment with SPIB, 1.27 fold enrichment (6-mer frequency, TF over GST control); with ELK3, 1.31 fold enrichment (6-mer frequency, TF over GST control); with FEV, 1.28 fold enrichment (6-mer frequency, TF over GST control); in the experiment with ETV5 it was 1.09 fold enrichment (6-mer frequency, TF over GST control); with SPIC it was 1.17 fold enrichment (6-mer frequency, TF over GST control). Also, the binding signal was 1.24 fold enrichment (6-mer frequency, TF over GST control) in the experiment with ELF4; 1.24 fold enrichment (6-mer frequency, TF over GST control) in the experiment with ELK4; 1.03 fold enrichment (6-mer frequency, TF over GST control) in the experiment with ETV2; 1.01 fold enrichment (6-mer frequency, TF over GST control) with ELF3; 1.01 fold enrichment (6-mer frequency, TF over GST control) with CRX; 1.3 fold enrichment (6-mer frequency, TF over GST control) with ETV1.

Regarding AACGGC, the binding signal with FLI1 was 1.08 fold enrichment (6-mer frequency, TF over GST control); with ELK1, 1.13 fold enrichment (6-mer frequency, TF over GST control); with GABPA, 1.25 fold enrichment (6-mer frequency, TF over GST control); in the experiment with ERG it was 1.18 fold enrichment (6-mer frequency, TF over GST control); with ELF1, 1.16 fold enrichment (6-mer frequency, TF over GST control); with EHF, 1.25 fold enrichment (6-mer frequency, TF over GST control). Also, the binding signal with SPI1 was 1.2 fold enrichment (6-mer frequency, TF over GST control); with SPIB, 1.24 fold enrichment (6-mer frequency, TF over GST control); with ELK3 it was 1.06 fold enrichment (6-mer frequency, TF over GST control); in the experiment with FEV it was 1.17 fold enrichment (6-mer frequency, TF over GST control); with ETV5, 1.29 fold enrichment (6-mer frequency, TF over GST control); with SPIC, 1.12 fold enrichment (6-mer frequency, TF over GST control). Besides, the binding signal was 1.24 fold enrichment (6-mer frequency, TF over GST control) with ELF4; 1.24 fold enrichment (6-mer frequency, TF over GST control) in the experiment with ELK4; 1.21 fold enrichment (6-mer frequency, TF over GST control) in the experiment with ETV2; 1.12 fold enrichment (6-mer frequency, TF over GST control) with ELF3; 1.11 fold enrichment (6-mer frequency, TF over GST control) with CRX; 1.17 fold enrichment (6-mer frequency, TF over GST control) with ETV1.

Source of the values: paper PMC7862700, “An all-to-all approach to the identification of sequence-specific readers for epigenetic DNA modifications on cytosine”.
